Data on 20 compounds can be found in PubChem BioAssay.

A short description of assay [1]: antimalarial activity against Dd2 strain (AID 2302;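 active = growth inhibition above 50% at the single 2 µM test dose, taken to imply half-maximal potency below 2 µM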;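 also: 0% = DMSO untreated growth and 100% = chloroquine plus artemisinin killed control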). Conditions: P. falciparum Dd2 in RBCs, LDH growth readout, 72 h; at 2 µM; hits give high values.
Assay [2] is described as follows: human hepatoma cell viability loss – ATP luminescence, cytotoxicity control for P. falciparum antimalarial project, primary screen (AID 2303;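 active = inhibition above 50%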;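 also: 0% = DMSO wells and 100% = digitonin-killed cells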). The note with it: HepG2 viability, 24-48 h, at 10 µM, hits give high values.
Assay [3] addresses L-lactate dehydrogenase (Plasmodium falciparum (isolate CDC / Honduras)) (UniProt Q27743). Kind of assay: PfLDH activity inhibition – cell lysate, 3D7 strain, counter-screen for P. falciparum growth inhibition project (AID 2304).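 Also: 0% = vehicle and 100% = reference inhibitor.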 Conditions: P. falciparum 3D7 crude extract, LDH APAD/NBT absorbance; at 2 µM; hits give high values.
A short description of assay [4]: inhibition of 3D7 malaria parasite growth – strain 3D7 (AID 2306).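 Also: 0% = DMSO wells and 100% = chloroquine plus artemisinin control wells.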 Conditions: P. falciparum 3D7 erythrocytic growth, LDH absorbance, 72 h; at 2 µM; hits give high values.
Assay [5] deals with Calcium-dependent protein kinase 1 (Plasmodium falciparum (isolate 3D7)) (UniProt P62344). Kind of assay: PfCDPK1 kinase inhibitors, biochemical, TCAMS library (AID 1159585; cut-off not given, nearly all actives have IC50 up to about 0.98 µM;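 also: inhibitors leave more ATP so luminescence rises with inhibition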). Conditions: recombinant PfCDPK1, Kinase-Glo ATP depletion luminescence.
Calcium-dependent protein kinase 1 (Plasmodium falciparum (isolate 3D7)), sequence (P62344 whole entry, looked up): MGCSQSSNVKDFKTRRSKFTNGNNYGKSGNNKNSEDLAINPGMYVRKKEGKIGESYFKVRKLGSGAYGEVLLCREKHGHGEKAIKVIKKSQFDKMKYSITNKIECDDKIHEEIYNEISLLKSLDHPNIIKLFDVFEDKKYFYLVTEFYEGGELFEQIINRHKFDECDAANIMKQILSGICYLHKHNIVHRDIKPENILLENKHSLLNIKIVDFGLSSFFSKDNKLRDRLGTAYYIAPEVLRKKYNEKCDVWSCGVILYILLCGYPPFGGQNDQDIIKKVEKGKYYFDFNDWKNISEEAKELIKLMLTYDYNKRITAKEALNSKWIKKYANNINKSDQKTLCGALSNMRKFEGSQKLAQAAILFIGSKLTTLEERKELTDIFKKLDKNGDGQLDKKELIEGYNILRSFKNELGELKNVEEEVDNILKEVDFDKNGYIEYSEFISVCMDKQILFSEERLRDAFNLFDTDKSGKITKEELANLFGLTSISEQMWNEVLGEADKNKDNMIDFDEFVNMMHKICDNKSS
The target of assay [6] is Plasmodium falciparum protein kinase 6 (PK6, PF3D7_1337100) (UniProt Q8IDW1). The assay is described as follows: PfPK6 kinase inhibitors, biochemical, TCAMS library (AID 1159586). The note with it: recombinant PfPK6, Kinase-Glo ATP depletion luminescence.
Plasmodium falciparum protein kinase 6 (PK6, PF3D7_1337100), sequence (Q8IDW1 1-305): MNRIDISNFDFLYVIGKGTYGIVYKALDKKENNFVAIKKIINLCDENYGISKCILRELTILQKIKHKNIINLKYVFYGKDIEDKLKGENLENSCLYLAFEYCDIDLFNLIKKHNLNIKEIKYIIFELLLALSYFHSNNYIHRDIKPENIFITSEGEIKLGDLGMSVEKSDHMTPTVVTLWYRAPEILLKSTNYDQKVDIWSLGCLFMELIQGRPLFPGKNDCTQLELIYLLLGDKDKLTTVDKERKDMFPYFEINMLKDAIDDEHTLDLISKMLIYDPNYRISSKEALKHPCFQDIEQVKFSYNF
The target of assay [7] is Protein kinase 7 (PK7), Plasmodium falciparum 3D7 (PF3D7_0213400) (UniProt Q7YTF7). Kind of assay: inhibition of Plasmodium PK7 catalytic activity – biochemical, TCAMS antimalarial set, Kinase-Glo luminescence (AID 1159587). The note with it: recombinant PfPK7, Kinase-Glo ATP depletion luminescence.
Protein kinase 7 (PK7), Plasmodium falciparum 3D7 (PF3D7_0213400), sequence (Q7YTF7 1-343): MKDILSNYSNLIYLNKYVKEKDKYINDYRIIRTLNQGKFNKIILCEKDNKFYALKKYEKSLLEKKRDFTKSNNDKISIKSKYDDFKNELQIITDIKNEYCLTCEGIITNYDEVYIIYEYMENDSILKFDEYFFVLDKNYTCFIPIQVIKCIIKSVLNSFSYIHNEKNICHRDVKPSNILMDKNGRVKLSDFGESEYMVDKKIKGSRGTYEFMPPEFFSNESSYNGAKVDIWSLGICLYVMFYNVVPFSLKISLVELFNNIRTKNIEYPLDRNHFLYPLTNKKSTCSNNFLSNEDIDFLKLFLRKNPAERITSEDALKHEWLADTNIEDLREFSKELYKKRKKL
Assay [8] deals with Calcium-dependent protein kinase 4 (Plasmodium falciparum (isolate 3D7)) (UniProt Q8IBS5). Kind of assay: PfCDPK4 kinase inhibitors, biochemical, TCAMS library (AID 1159588; cut-off not given, nearly all actives have IC50 up to about 0.91 µM). The note with it: recombinant PfCDPK4, Kinase-Glo ATP depletion luminescence. For orientation: Kinase-Glo measures the ATP left after a reaction by luminescence.
Calcium-dependent protein kinase 4 (Plasmodium falciparum (isolate 3D7)), sequence (Q8IBS5 whole entry, looked up): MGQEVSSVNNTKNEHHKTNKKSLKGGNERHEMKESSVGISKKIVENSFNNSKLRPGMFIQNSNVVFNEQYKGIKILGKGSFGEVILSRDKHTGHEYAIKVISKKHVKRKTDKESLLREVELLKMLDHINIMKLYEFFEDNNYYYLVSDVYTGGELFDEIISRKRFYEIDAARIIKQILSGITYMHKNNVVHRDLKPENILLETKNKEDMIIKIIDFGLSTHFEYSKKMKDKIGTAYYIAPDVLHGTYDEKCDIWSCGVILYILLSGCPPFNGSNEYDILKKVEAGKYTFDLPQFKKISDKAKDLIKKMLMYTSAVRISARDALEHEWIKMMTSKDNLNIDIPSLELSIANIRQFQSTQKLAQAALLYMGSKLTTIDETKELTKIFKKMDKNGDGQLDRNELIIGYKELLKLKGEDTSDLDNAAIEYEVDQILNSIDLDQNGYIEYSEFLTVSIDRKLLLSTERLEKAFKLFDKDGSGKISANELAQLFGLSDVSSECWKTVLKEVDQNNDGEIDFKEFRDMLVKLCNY

A number with no mark means an inactive call. For some of these results: Entries with a potency or affinity are not part of this list. Calls of active or inactive are those of the source. Unless noted, no rule for the calls is given here.

L-lactate dehydrogenase (Plasmodium falciparum (isolate CDC / Honduras)), sequence (Q27743 whole entry, looked up): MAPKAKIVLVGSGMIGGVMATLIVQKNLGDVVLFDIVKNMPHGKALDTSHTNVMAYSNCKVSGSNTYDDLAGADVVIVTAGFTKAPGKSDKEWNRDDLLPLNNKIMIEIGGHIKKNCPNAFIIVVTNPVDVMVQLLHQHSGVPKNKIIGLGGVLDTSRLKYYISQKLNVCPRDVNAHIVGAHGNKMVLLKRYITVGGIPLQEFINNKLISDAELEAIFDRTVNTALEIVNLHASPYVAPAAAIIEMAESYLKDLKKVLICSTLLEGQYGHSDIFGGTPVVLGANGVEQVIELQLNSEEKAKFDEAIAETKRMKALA

`Cc1ccc(NS(=O)(=O)c2cccs2)cc1-c1cccc(C(=O)Nc2ccc(F)cc2)c1`: the growth inhibition is 100% (active) in assay [1] and 99% (active) in assay [4]. The inhibition (commonly the relative decrease from the control value, in per cent) in assay [2] is 38%; in assay [3], 0%. The outcome in assay [5], in assay [6], in assay [7] and in assay [8] was inactive.

For `CC(C)CC(=O)N1CCNC[C@@H]1C(=O)NC1CC1`, the values for the growth inhibition in assay [1] and in assay [4] were -2% and 82% (active), respectively. The inhibition in assay [2] is -7%; in assay [3], -4%. The outcome in assay [5], in assay [6], in assay [7] and in assay [8] was inactive.

Consider `N#Cc1ccc(CN2CCC(Oc3ccc(NC(=O)c4ccsc4)cc3Cl)C2)cc1` (stereo not given), for which the growth inhibition in assay [1] was 79% (active); in assay [4], 88% (active). Also, the inhibition in assay [2] is 29%; in assay [3], -2%. Also, the outcome in assay [5], in assay [6], in assay [7] and in assay [8] was inactive.

For the compound `Cn1c(NC2CCN(CC3CCN(C(=O)/C=C/c4ccc(Cl)c(Cl)c4)CC3)CC2)nc2ccccc21`, the growth inhibition is 100% (active) in assay [1] and 101% (active) in assay [4]. The results for the inhibition in assay [2] and in assay [3] were 99% (active) and 3%, respectively. Besides, the outcome in assay [5], in assay [6], in assay [7] and in assay [8] was inactive.

As for `COc1ccc(Nc2nc(N)c3cc(OC)c(OC)cc3n2)cc1OC`, the growth inhibition in assay [1] was 5%; in assay [4], 99% (active). The inhibition in assay [2] is -4%; in assay [3], -7%. Moreover, the outcome in assay [5], in assay [6], in assay [7] and in assay [8] was inactive.

As for `CC(C)N1CCN(C(CN2CCN(CCCOc3cccc(F)c3)CC2)c2ccc(F)cc2)CC1` (stereo not given), the figures for the growth inhibition in assay [1] and in assay [4] were 38% and 92% (active), respectively. Besides, the inhibition in assay [2] was 38%; in assay [3], 0%. Moreover, the outcome in assay [5], in assay [6], in assay [7] and in assay [8] was inactive.

`Cc1ccc([N+](=O)[O-])cc1NC(=O)N(CC(O)c1ccccc1)C1CCCCC1` (stereo not given): the growth inhibition in assay [1] was 98% (active); in assay [4], 100% (active). The inhibition in assay [2] is 11%; in assay [3], 6%. The result in assay [5], in assay [6], in assay [7] and in assay [8] was inactive.

For the compound `Cc1cc(Br)c(OCCCON2C(N)=NC(N)=NC2(C)C)c(Br)c1`, the growth inhibition in assay [1] was 97% (active); in assay [4], 95% (active). The inhibition was 62% (active) in assay [2] and -3% in assay [3]. The result in assay [5], in assay [6], in assay [7] and in assay [8] was inactive.

With `O=C(NCc1ccccc1)O[C@@H]1CNCC[C@H]1c1ccc(C(O)Cc2ccccc2)cc1` (stereo not given in full), the growth inhibition in assay [1] is 5%; in assay [4] it was 87% (active). The inhibition in assay [2] was 8%; in assay [3], 4%. Besides, the outcome in assay [5], in assay [6], in assay [7] and in assay [8] was inactive.

`CC(C)CCn1c(Sc2ccc([N+](=O)[O-])cc2C(F)(F)F)nnc1-c1ccccc1Cl`: the values for the growth inhibition in assay [1] and in assay [4] were 43% and 99% (active), respectively. In addition, the inhibition was -5% in assay [2] and 6% in assay [3]. For the same compound, the outcome in assay [5], in assay [6], in assay [7] and in assay [8] was inactive.

Take `NC(N)=Nc1nc(-c2ccc(N=C(N)N3CCC[C@H]3CN3CCCC3)cc2)cs1`: the figures for the growth inhibition in assay [1] and in assay [4] were 66% (active) and 82% (active), respectively. The results for the inhibition in assay [2] and in assay [3] were 6% and 1%, respectively. Also, the result in assay [5], in assay [6], in assay [7] and in assay [8] was inactive.

In the case of `CCc1ccc(CNCC(CCNc2cc(=O)c3ccccc3[nH]2)NCc2cc(Br)cc(Br)c2)o1` (stereo not given), the growth inhibition in assay [1] was 92% (active); in assay [4] it was 100% (active). Also, the inhibition is -11% in assay [2] and 1% in assay [3]. The result in assay [5], in assay [6], in assay [7] and in assay [8] was inactive.

Take `Cc1cc(N[C@@H](Cc2ccccc2)C(=O)NCc2cccs2)nc(NCCc2ccccc2)n1`: the growth inhibition was 61% (active) in assay [1] and 92% (active) in assay [4]. The inhibition was 6% in assay [2] and -1% in assay [3]. The outcome in assay [5], in assay [6], in assay [7] and in assay [8] was inactive.

For `Cc1cc(CNCCCCCCNCc2ccc(Cl)cc2)ccc1O`, the growth inhibition is 0% in assay [1] and 96% (active) in assay [4]. Moreover, the inhibition in assay [2] was 23%; in assay [3] it was -2%. Further, the outcome in assay [5], in assay [6], in assay [7] and in assay [8] was inactive.

For `CN(Cc1cccc(F)c1)C1CCN(c2cc(NC(=O)c3ccc(F)cc3)ccn2)C1` (stereo not given), the figures for the growth inhibition in assay [1] and in assay [4] were 14% and 83% (active), respectively. In addition, the results for the inhibition in assay [2] and in assay [3] were 7% and -3%, respectively. Besides, the outcome in assay [5], in assay [6], in assay [7] and in assay [8] was inactive.

Turning to `CC1=C(C(=O)Nc2ccccc2)C(c2ccc([N+](=O)[O-])cc2)n2ncc(C(=O)Nc3ccccc3)c2N1` (stereo not given), the growth inhibition was 68% (active) in assay [1] and 86% (active) in assay [4]. Moreover, the inhibition in assay [2] was 9%; in assay [3] it was -1%. The outcome in assay [5], in assay [6], in assay [7] and in assay [8] was inactive.

Regarding `COc1ccc(CN(C)CCCOc2ccc(NC(=O)c3cccc4c(=O)c5cccc(C)c5[nH]c34)cc2)cc1OC`, the growth inhibition in assay [1] was 62% (active); in assay [4], 96% (active). The values for the inhibition in assay [2] and in assay [3] were 3% and 1%, respectively. The result in assay [5], in assay [6], in assay [7] and in assay [8] was inactive.

`Cc1ccc2c(Cc3cnc(N)nc3N)cc(C)c(N)c2n1`: the growth inhibition in assay [1] is 92% (active); in assay [4], 91% (active). For the same compound, the figures for the inhibition in assay [2] and in assay [3] were -19% and -2%, respectively. The outcome in assay [5], in assay [6], in assay [7] and in assay [8] was inactive.

Take `O=C(Nc1cccc(CN2CCN(C(=O)c3cccs3)CC2)c1)c1cccs1`: the growth inhibition was 91% (active) in assay [1] and 95% (active) in assay [4]. The values for the inhibition in assay [2] and in assay [3] were -2% and 3%, respectively. Besides, the outcome in assay [5], in assay [6], in assay [7] and in assay [8] was inactive.

As for `Cc1ccc(NC(=O)c2ccc(NCCCN3CC(C)CC(C)C3)c([N+](=O)[O-])c2)cc1F` (stereo not given), the figures for the growth inhibition in assay [1] and in assay [4] were 85% (active) and 101% (active), respectively. Also, the figures for the inhibition in assay [2] and in assay [3] were 18% and -8%, respectively. The outcome in assay [5], in assay [6], in assay [7] and in assay [8] was inactive.
